Experimental data: PubChem BioAssay AID1063 (University of Pittsburgh Molecular Library Screening Center, 2008)
Screen size: about 200,000 compounds; about 18,000 (9%) were called active. What follows is part of a selection rich in actives, with near analogues and random picks from the rest. A number with no mark means an inactive call. Rule as the data show it: active = inhibition above about 50%; inactive = the rest.

test: Leishmania major promastigote growth inhibition, primary screen (AID 1063); settings: Leishmania major promastigotes, resazurin fluorescence viability; at 10 µM; active compounds read high;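 also: promastigotes grown with compound for 44 hours at 28 °C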

SMILES	inhibition
CCOc1ccc(N2C(=O)CN(c3cccc4ccccc34)C2=S)cc1	-2.38%
O=C(COC(=O)c1cnc(Cl)c(Cl)c1)NCc1ccco1	-5.74%
CC(C)C(=O)NC(=S)Nc1ccccc1F	-3.27%
Cc1cc(C)nc(N2CCC(C(=O)Nc3ccc4c(c3)OCCO4)CC2)n1	-3.98%
O=C1Nc2cc(Cl)c(Cl)cc2N(O)N1c1ccccc1Cl	-6.67%
COc1cccc(NC(=O)c2ccc(Cn3cc([N+](=O)[O-])cn3)o2)c1	47.4%
Cc1noc(COc2ccccc2OCC(O)CNC(C)(C)C)n1 (centres undefined)	5.97%
O=C(c1ccc(CSc2ccccc2)cc1)N1CCCCCC1	-6.75%
O=C(NC(=S)N1CCN(Cc2ccccc2)CC1)c1ccccc1	14.1%
CC(C)C(=O)NCc1cc(-c2ccc(Cl)cc2)no1	1.34%
Cc1ccccc1NC(=O)c1nn(-c2ccc(F)c(F)c2)ccc1=O	-0.26%
CONc1nc2nonc2nc1NOC	-1.47%
O=C(c1nnc(-c2ccc(Cl)cc2)o1)C1CCCC1	-8.13%
O=C(Oc1cccc(NC2=NS(=O)(=O)c3ccccc32)c1)c1ccncc1	-2.71%
CC(=O)Nc1nc2ccccc2n1Cc1ccc(C)cc1	88.6% (active)
Cc1ccc(S(=O)(=O)/N=C(\N)c2ccc(F)cc2)cc1	-1.71%
CC(=O)Nc1ccc(OCC(=O)NCc2ccc(C)cc2)cc1	-6.13%
Fc1cnc(N2CCOCC2)nc1NCc1ccccc1	0.72%
O=C(O)C1CC=CCC1C(=O)Nc1ccccc1C(=O)N1CCN(c2ccccc2)CC1 (centres undefined)	-4.97%
Cc1cccc(-n2cnc(C(=O)NNC(=S)Nc3ccccc3)c2)n1	87% (active)
O=C(Nc1ccc(Cl)cn1)c1ccc2c(c1)OCCO2	-10.2%
CC12CCC(C(=O)N(NC(=O)c3ccccc3O)C1=O)C2(C)C (centres undefined)	69.9% (active)
O=C(Cn1c(COc2ccccc2)nc2ccccc21)Nc1cc(Cl)c(Cl)cc1Cl	94.1% (active)
c1ccc2c(NCC3CCCO3)nc(-c3ccncc3)nc2c1 (centres undefined)	3.5%
O=C(N/N=C/c1ccc2c(c1)OCO2)C(=O)N1CCCC1	-3.67%

SMILES	inhibition
COc1ccc(NC(=O)c2sc(N)nc2-c2ccccc2)cc1	2.6%
CCC(C)(NC(=O)c1ccccn1)C(=O)NC1CCCCC1 (centres undefined)	0.94%
Cc1ccc(NC(=O)NC2CCCCC2)cc1S(=O)(=O)N1CCOCC1	27.4%
CC(=O)NC1=NN(C(C)=O)C(C)(c2ccc(C)cc2)S1 (centres undefined)	63.1% (active)
CN1/C(=C\C=C2\N=C(c3ccc(F)cc3)OC2=O)C(C)(C)c2ccccc21	63.4% (active)
CCOC(=O)C1CCN(c2ncnc3c2c(-c2ccccc2)cn3-c2ccc(C)cc2)CC1	-6.27%
Cc1cc(C)c(NC(=O)CS(=O)CC(=O)Nc2cccnc2)c(C)c1 (centres undefined)	-5.42%
N=c1n(CCc2ccccc2)c2ccccc2n1Cc1ccccc1F	97.3% (active)
O=C(CN(C(=O)c1csnn1)c1cccc(F)c1)NCc1ccc(F)cc1	-3.27%
COc1ccc(/C=C2\CCc3ccccc3C2=O)c(OC)c1OC	8.72%
CCOc1ccc(/C=C(/NC(=O)c2ccccc2)C(=O)NCCC(=O)O)cc1	-5.96%
O=[N+]([O-])c1cc(Br)c(O)c(/C=N/Nc2nc3ccccc3s2)c1	-6.02%
CC(=O)N1c2ccccc2N(Cc2ccc([N+](=O)[O-])cc2)C(=O)C1(C)C	51.9% (active)
CSc1ccc(/C=N\NC(=O)COc2ccc(Cl)cc2Br)cc1	-9.17%
O=C(Nc1nc(-c2ccc(-c3ccccc3)cc2)cs1)c1cnccn1	47.8%
COc1ccc(CCNC(=O)CCn2c(=O)c3ccccc3n(CC(=O)NCC3CCCO3)c2=O)cc1OC (centres undefined)	-3.03%
Cc1ccc(C(C(=O)NC2CCCC2)N(Cc2ccco2)C(=O)CCC(=O)Nc2ccccn2)cc1 (centres undefined)	-1.72%
CC(C(=O)NCC1CCCCC1)N(C)Cc1cccc(Cl)c1 (centres undefined)	-1.13%
COc1cccc(NC(=O)Cn2c3ccccc3c3nc4n(c(=O)c32)CCS4)c1	1.79%
COC(=O)CNC(=O)c1ccccc1[N+](=O)[O-]	-1.1%
COCCNc1nc2nonc2nc1N1CCCC1c1nccs1 (centres undefined)	-4.44%
COc1ccc(OC)c(NC(=O)CN(Cc2ccc(Cl)cc2)S(C)(=O)=O)c1	90.1% (active)
COc1ccc(/C=C/C(=O)NC(=S)NN2CCCCC2c2cccnc2)cc1 (centres undefined)	69.9% (active)
CCn1c(COc2ccc(OC)cc2)nnc1SCC(=O)Nc1cc(OC)ccc1OC	60.8% (active)
Cc1ccccc1N/C(SCc1ccc(Cl)cc1)=C(/C#N)C(N)=O	25.8%

SMILES	inhibition
COCCn1nnnc1C(c1cc2ccc(OC)cc2[nH]c1=O)N1CCc2ccccc2C1 (centres undefined)	5.04%
COc1ccccc1C(c1nnnn1C(C)(C)C)N1CCN(Cc2ccccc2)CC1 (centres undefined)	17.2%
COCCN(C(=S)Nc1ccccc1OC)C1CCN(C(C)C)CC1	-1.11%
Cn1c(=O)c2c(ncn2CC(COCc2ccccc2Cl)OCc2ccccc2Cl)n(C)c1=O (centres undefined)	96.2% (active)
O=C(O)c1ccc(NC(=O)c2cn(-c3ccccc3)nc2-c2ccc(Cl)cc2)cc1	-2.74%
CCN1CCN(C(C(=O)NC2CCCC2)c2cc3c(cc2[N+](=O)[O-])OCO3)CC1 (centres undefined)	-2.85%
CCOC(=O)NC(=O)/C(C#N)=C\c1ccccc1	-7%
c1ccc2sc(NN=C3CCCC3)nc2c1	57% (active)
CCOC(=O)c1ccc(NC(=S)Nc2cc(C)cc(C)n2)cc1	5.79%
COc1ccc(-c2nn(-c3ccccc3)cc2/C=C\C(=O)Nc2ccc(C(=O)O)cc2)cc1	-5.87%
CCCCCCC(=O)Nc1nc(C)c(-c2csc(Nc3cc(Cl)ccc3OC)n2)s1	56.5% (active)
CCOC(=O)Cc1csc(NC(=O)Nc2ccccc2)n1	0.22%
CCOC(=O)c1cnc2[nH]c3ccccc3n2c1=O	7.85%
COc1ccc(/C=N/NC(=O)Cn2cc(C(F)(F)F)ccc2=O)cc1	4.79%
NC(=O)c1ccc(NC(=O)COC(=O)C(Cc2ccccc2)NC(=O)c2ccccc2)cc1 (centres undefined)	1.11%
CN(CC(=O)Nc1ccccc1[N+](=O)[O-])Cc1ccc(Br)cc1	5.69%
Clc1ccc(-c2nc3ccccn3c2CN2CCSCC2)cc1	77.4% (active)
Cc1ccc(SCCC(=O)NCc2ccccn2)cc1	3.06%
COc1cc(/C=C/C(=O)N2c3ccccc3Sc3ccc(C(F)(F)F)cc32)cc(OC)c1OC	81.2% (active)
COc1ccc(/C(=N\O)c2nccc3cc(OC)c(OC)cc23)cc1OC	3.01%
CN1CCC(OC(=O)COc2ccc(Cl)cc2Cl)CC1	1.67%
Cc1ccc(C(=O)N/C(=C\c2cccs2)C(=O)NCCc2ccccn2)cc1C	16.6%
Cc1noc(C)c1S(=O)(=O)Nc1ccc(C(=O)N2CCN(c3ccc(F)cc3)CC2)cc1	4.11%
CC1=C(C)C(=O)OC(C(C)C2CCC3C4CC=C5CC(OC6OC(COC7OC(CO)C(O)C(O)C7O)C(O)C(O)C6O)CC(O)C5(C)C4CCC23C)C1 (centres undefined)	-11.1%
COc1ccccc1CNC(=O)c1ccc(SC)cc1OC	66.9% (active)

SMILES	inhibition
COc1nc(N=C(N)N)nc2c(C)cccc12	29%
COc1ccc(CCNC(=O)CSc2nc3[nH]ncc3c(=O)n2-c2cccc(C(F)(F)F)c2)cc1OC	-7.3%
CC1CC(C)CN(C/C=C/c2ccccc2[N+](=O)[O-])C1 (centres undefined)	83.9% (active)
CCOC(=O)c1cnc(Nc2nc3ccccc3o2)nc1CSC(=S)N1CCCCC1	56.7% (active)
CCOC(=O)Cc1csc(SCc2cc(=O)oc3cc(O)ccc23)n1	-10.2%
CCN(CC)C(=O)Cn1cc(S(=O)(=O)CC(=O)NCc2ccc3c(c2)OCO3)c2ccccc21	-2.2%
COCCSc1nnc(NC(=O)c2cc(OC)c(OC)cc2[N+](=O)[O-])s1	-4.07%
CCOC(=O)CCNC(=O)N1CCCC(C(=O)c2ccccc2SC)C1 (centres undefined)	-1.7%
C/C(=C\c1ccco1)CN1CCC(N2CCC(C(=O)N3CCOCC3)CC2)CC1	77.8% (active)
COc1cc(/C=N/NC(=O)c2cc(C)n(-c3ccc(F)cc3)c2C)cc(OC)c1O	3.76%
Brc1ccc(OCCn2ccnc2)cc1	9.23%
Cc1nc2ccccc2n1CC(=O)N/N=C/c1cccnc1	-4.45%
O=C(NCCCn1ccnc1)C(=O)c1cn(CC(=O)N2CCCCCC2)c2ccccc12	10.8%
COc1ccc(-c2nnc(SC(=O)N3c4ccccc4Sc4ccccc43)o2)cc1	84.1% (active)
Cn1c(SCC(=O)NC2CCCCC2)nnc1-c1ccc(N)cc1	-1.08%
Cc1c(CN2CCCC(C(=O)c3cccc(Cl)c3)C2)c(=O)n(-c2ccccc2)n1C (centres undefined)	16.8%
O=C(CSCc1ccc(Cl)cc1)N1CCCCC1	-3.7%
COc1cccc(C(=O)Nc2ccc(N3CCCC3)cc2)c1	9.5%
CC(C)(C)NC(=O)COC(=O)c1cc(Cl)ccc1[N+](=O)[O-]	2.68%
Cc1ccc(CSc2nc3[nH]ncc3c(=O)[nH]2)cc1	-3.25%
CN1CCN(CC(=O)Nc2sc3c(c2C#N)CCC(C(C)(C)C)C3)CC1 (centres undefined)	100% (active)
CCOc1ccc(NC(=O)CC2C(=O)N(c3ccccc3)C(=O)N2CCOC)cc1 (centres undefined)	-1.57%
c1csc(-c2nnc(COc3ccc4c(c3)OCO4)o2)c1	5.84%
CC(=O)c1c(-c2ccccc2)c2ccccc2[nH]c1=O	-2.95%
